Results filed as inconclusive are left out. A structure can be active in one record and inactive in another. Active and inactive are the calls of the source. Calls follow the shape of the dose curve; as a rule, active = well fitted inhibition curve with a large enough effect; inconclusive = small, poorly fitted or top-dose-only effect; inactive = flat fitted curve, though single readings scatter.

Chain of Microtubule-associated protein tau (Homo sapiens) (P10636 561-689 P618L limits assumed): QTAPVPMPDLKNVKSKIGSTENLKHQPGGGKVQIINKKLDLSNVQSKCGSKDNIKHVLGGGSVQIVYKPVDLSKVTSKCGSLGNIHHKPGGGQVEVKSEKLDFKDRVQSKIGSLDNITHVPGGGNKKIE

This assay addresses Microtubule-associated protein tau (Homo sapiens) (UniProt P10636). Nature of the assay: Confirmation Concentration-Response Assay for Inhibitors of Tau Fibril Formation, Thioflavin T Binding. Particulars: recombinant tau K18 P301L (four-repeat tau fragment) heparin fibrillization, ThT fluorescence; series mostly up to 100 µM; activity change, negative = inhibition: at the top concentration. From the text:
NIH Molecular Libraries Probe Production Network [MLPCN] NIH Chemical Genomics Center [NCGC] MLPCN Grant: X01 MH083262-01 Assay Provider: Carlo Ballatore, University of Pennsylvania NCGC Assay Overview: The microtubule-associated protein tau is an abundant protein in the axons of neurons that stabilizes microtubules. With its ability to modulate microtubule dynamics, tau contributes directly or indirectly, to key structural and regulatory cellular functions. Particularly important is the influence tau exerts on axonal transport, which allows signaling molecules, trophic factors and other essential cellular constituents to travel along the axons. Under pathological conditions, tau becomes sequestered into insoluble aggregates called neurofibrillary tangles. This phenomenon is believed to have pathological consequences by promoting axonal transport deficits that ultimately lead to synaptic dysfunction and neuronal loss. To identify inhibitors of tau aggregation, a heparin-induced tau fibril formation assay was used that employed a recombinantly expressed fragment of tau, K18 (Q242-E372), bearing a P301L mutation (Gustke et al. 1994; Hong et al. 1998). This assay monitors tau fibrillization by Thioflavin T (ThT) fluorescence. Gustke, N., B. Trinczek, et al. (1994). "Domains of tau protein and interactions with microtubules." Biochemistry 33(32): 9511-22. Hong, M., V. Zhukareva, et al. (1998). "Mutation-specific functional impairments in distinct tau isoforms of hereditary FTDP-17." Science 282(5395): 1914-7. Li, W. and V. M. Lee (2006). "Characterization of two VQIXXK motifs for tau fibrillization in vitro." Biochemistry 45(51): 15692-701. von Bergen, M., S. Barghorn, et al. (2001). "Mutations of tau protein in frontotemporal dementia promote aggregation of paired helical filaments by enhancing local beta-structure." J Biol Chem 276(51): 48165-74.
For screening, 2 uL/well human K18 P301L (15 uM unlabeled and 0.24 uM Alexa 594-labeled tau, final concentrations) in reagent buffer (100 mM sodium acetate pH 7) was dispensed into black solid 1536-well plates (Grenier) using a solenoid-based dispenser. Following transfer of 23 nL compound or DMSO vehicle by a pin tool, 2 uL/well heparin (20 uM final concentration) in reagent buffer was added and the plate centrifuged 15 s at 1000 RPM. Plates were incubated 6 hr at 37 C and then 1 uL/well ThT (30 uM final concentration) was added. After a 1 hr ambient incubation, the plates were read by an Envision (Perkin Elmer) to monitor ThT fluorescence (450/8 nm excitation and 510/23 nm emission). Keywords: NIH Roadmap, MLPCN, MLI, MLSMR, NCGC, qHTS, tau, tauopathies, Alzheimer's disease, fibril, neurodegeneration, aggregation
With `CC1CCc2c(sc(NC(=O)Cc3ccccc3)c2C(=O)Nc2ccc(Cl)cc2)C1` (stereo not given), the “activity change, negative = inhibition” value is -7.58% [at 57.1 µM] (inactive).

Turning to `CC(C)Cn1c(O)c(/C=C2\C=NN=C2c2ccccc2)sc1=S`, the “activity change, negative = inhibition” value was -19.8% (inactive).

Turning to `COC(=O)c1c(NC(=O)CCCOc2cccc(C)c2)sc2c1C(C(=O)OC)CC2` (stereo not given), the Potency was 1.78 µM (active).

On to `COc1ccc2c(c1)c(CC(=O)N1CCOCC1)c(C)n2C(=O)c1ccc(Cl)cc1`, for which the “activity change, negative = inhibition” value is -12.2% (inactive).

For the compound `COC(=O)c1c(N)sc2c1C(C(=O)OC)CC2` (stereo not given), the “activity change, negative = inhibition” value is -8.58% [at 57.1 µM] (inactive).

With `CCOC(=O)c1c(N)sc2c1CN(C)CC2`, the “activity change, negative = inhibition” value is -12.4% [at 57.1 µM] (inactive).

Take `COc1c(Cl)cccc1NC(=O)c1c(NC(=O)Cc2ccccc2)sc2c1CCCC2`: the “activity change, negative = inhibition” value is -15.4% [at 57.1 µM] (inactive).

With `COC(=O)CSc1nc2ccc(NC(=O)CSc3nnnn3Cc3ccccc3)cc2s1`, the “activity change, negative = inhibition” value is -10.2% (inactive).

For `Cc1nc2ccccc2oc1=O`, the “activity change, negative = inhibition” value is -2.55% (inactive).

Regarding `COc1ccc2oc(-c3ccc(NC(=O)c4ccc(N5CCOCC5)c([N+](=O)[O-])c4)cc3)nc2c1`, the “activity change, negative = inhibition” value is -36.6% (inactive).

As for `O=C(NCCCO)Nc1ccc2nc(-c3ccco3)c(-c3ccco3)nc2c1`, the Potency is 3.16 µM (active).

On to `O=C(Nc1ccccc1)Nc1ccccc1`, for which the “activity change, negative = inhibition” value was 10.8% (inactive).

`CN(c1ccccc1)S(=O)(=O)c1nnc(NC(=O)C2CCCCC2)s1`: the Potency was 22.4 µM (active).

For `Cc1ccc(NC(=O)N2CCN(c3ccccn3)CC2)cc1`, the “activity change, negative = inhibition” value is -13.3% (inactive).

For the compound `Nc1nc2cc(S(=O)(=O)NC3=NCCCCC3)ccc2s1`, the Potency is 20 µM (active).

For the compound `CN(C)c1ccc(-c2cc[nH]c(=O)c2N)cc1`, the Potency is 1.58 µM (active).

As for `CC(=O)Nc1nc(C)c(-c2csc(Nc3cccc([N+](=O)[O-])c3)n2)s1`, the Potency was 3.55 µM (active).

In the case of `O=C(Nc1cccc(-c2nc3ccccc3o2)c1)c1cc([N+](=O)[O-])ccc1N1CCOCC1`, the “activity change, negative = inhibition” value is -10% (inactive).

`Cc1ccc(N(C)S(=O)(=O)c2nnc(NC(=O)C3CCCCC3)s2)cc1`: the “activity change, negative = inhibition” value is 0.45% (inactive).

With `NC(=O)c1nn(-c2ccccc2)c(=O)c2c(N)scc12`, the Potency was 4.47 µM (active).

Take `Nc1cc(-c2ccncc2)c[nH]c1=O`: the Potency is 10 µM (active).

As for `COc1cc(/C=N/N=C2/NC(=O)C(CC(=O)O)S2)ccc1OCc1ccc(Cl)cc1` (stereo not given), the “activity change, negative = inhibition” value is -9.55% (inactive).

Turning to `CCOC(=O)c1nn(-c2ccc(Cl)cc2)c(=O)c2c(N)scc12`, the Potency is 2.24 µM (active).

As to `COc1ccc(NC(=O)c2c(NC(=O)Cc3ccccc3)sc3c2CCCC3)cc1`, the “activity change, negative = inhibition” value was -0.544% [at 57.1 µM] (inactive).

Regarding `CCOC(=O)c1nn(-c2ccc(F)cc2)c(=O)c2c(N)scc12`, the Potency is 5.01 µM (active).

For `Cc1cccc(NC(=O)c2c(NC(=O)c3ccccc3)sc3c2CCCC3)c1`, the Potency was 7.94 µM (active).

Regarding `Cc1[nH]c(=O)c(C#N)cc1-c1ccncc1`, the “activity change, negative = inhibition” value was -4.9% (inactive).

On to `NC[C@H](O)c1ccc(O)c(O)c1`, for which the Potency is 5.62 µM (active).

Turning to `O=C(Cc1ccccc1)Nc1sc2c(c1C(=O)Nc1ccc(Cl)cc1)CCCC2`, the Potency was 1 µM (active) and inactive.

Regarding `Cn1ncc(Cl)c1C(=O)Nc1cccc(Cl)c1`, the Potency is 44.7 µM (active).

With `O=C(Nc1sc2c(c1C(=O)Nc1cccc(Cl)c1)CCCC2)c1cccs1`, the Potency was 3.55 µM (active).

For the compound `CN(c1ccccc1)S(=O)(=O)c1nnc(NC(=O)COc2ccccc2)s1`, the “activity change, negative = inhibition” value is -16.4% (inactive).

As to `Nc1scc2c(CO)nn(-c3ccccc3)c(=O)c12`, the Potency was 3.98 µM (active).

Regarding `CCN(CC)C(=O)c1nn(-c2ccc(OC)cc2)c(=O)c2c(N)scc12`, the Potency is 10 µM (active).

`CCn1c(CSc2nccn2C)nc2cc(C(=O)O)ccc21`: the Potency was 39.8 µM (active).

As to `COC(=O)C1CCc2sc(NC(=O)Cc3ccccc3)c(C(=O)Nc3ccc(Cl)cc3)c21` (stereo not given), the “activity change, negative = inhibition” value was -12.6% [at 57.1 µM] (inactive).

As to `Nc1cc(-c2ccccc2)c[nH]c1=O`, the Potency is 8.91 µM (active).

In the case of `NCCc1ccc(O)c(O)c1`, the “activity change, negative = inhibition” value is -25.5% (inactive).

For the compound `CCOC(=O)c1nn(-c2ccccc2)c(=O)c2c(NC(=O)c3ccccc3)scc12`, the “activity change, negative = inhibition” value is -7.04% [at 57.1 µM] (inactive).

On to `CCOC(=O)c1c(N)sc2c1CCOC2`, for which the “activity change, negative = inhibition” value was -10.4% [at 57.1 µM] (inactive).
